Measured values as given in PubChem BioAssay AID1903 (Southern Research Specialized Biocontainment Screening …, 2009).
Out of some 310,000 compounds screened, about 1,200 (0.39%) were called active. No rule for the calls is given here. Only a sample is shown. Results with a measured potency or affinity are listed apart.

target: Large T antigen (Simian virus 40) (UniProt P03070); experiment: SV40 large T antigen inhibitors, biochemical (AID 1903); conditions: SV40 large T antigen ATPase/helicase inhibition assay; at 20 µM; stronger effect = higher value
Sequence (P03070 whole entry, looked up): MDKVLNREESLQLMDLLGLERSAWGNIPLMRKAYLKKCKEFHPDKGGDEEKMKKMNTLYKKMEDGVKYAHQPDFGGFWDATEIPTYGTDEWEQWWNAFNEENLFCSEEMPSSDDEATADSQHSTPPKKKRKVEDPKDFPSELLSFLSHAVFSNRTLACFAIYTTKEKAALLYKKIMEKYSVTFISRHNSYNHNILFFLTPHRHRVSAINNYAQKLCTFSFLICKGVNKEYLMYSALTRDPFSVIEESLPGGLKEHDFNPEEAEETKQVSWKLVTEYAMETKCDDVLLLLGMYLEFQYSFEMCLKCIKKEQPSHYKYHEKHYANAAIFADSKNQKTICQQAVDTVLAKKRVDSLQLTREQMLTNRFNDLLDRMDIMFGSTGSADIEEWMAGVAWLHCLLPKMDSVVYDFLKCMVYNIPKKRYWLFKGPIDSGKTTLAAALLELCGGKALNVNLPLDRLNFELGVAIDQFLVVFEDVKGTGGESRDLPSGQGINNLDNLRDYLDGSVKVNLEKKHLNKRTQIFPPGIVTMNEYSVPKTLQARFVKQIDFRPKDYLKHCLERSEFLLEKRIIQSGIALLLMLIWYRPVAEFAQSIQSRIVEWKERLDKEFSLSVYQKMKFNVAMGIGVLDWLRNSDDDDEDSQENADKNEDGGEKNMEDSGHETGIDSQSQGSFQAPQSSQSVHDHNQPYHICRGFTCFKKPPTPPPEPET

inhibition, inactive:
CCOC(=O)c1nc(-c2ccccc2)sc1C(C)=O 13.2%
Cc1ccc(C)c(NC(=O)CN(C)C(=O)c2cc3ccccc3o2)c1 13.7%
O=[N+]([O-])c1ccc(N2CCCCC2)cn1 4.49%
CN1CCN(c2ccc(S(=O)(=O)N3CCCCC3)cc2[N+](=O)[O-])CC1 23.6%
COc1ccc(N2CCN(c3ccc(C(N)=O)cc3[N+](=O)[O-])CC2)cc1 20.4%
O=[N+]([O-])c1ccc(N2CCOCC2)cn1 20.2%
O=[N+]([O-])c1cc(S(=O)(=O)Nc2ccccc2)ccc1N1CCN(c2ccc(O)cc2)CC1 17.3%
CC(=O)c1ccc(N2CCN(c3ccc(C(N)=O)cc3[N+](=O)[O-])CC2)cc1 12.7%
CSc1ncccc1C(=O)Nc1nc(C(C)(C)C)cs1 8.58%
COc1ccc(C(CC(=O)NCc2ccccc2)C(C)C)cc1 (centres undefined) 6.33%
Cc1c(NC(=O)C(C)OC(=O)COc2ccccc2)c(=O)n(-c2ccccc2)n1C (centres undefined) 10.4%
CCCCN(CCCC)CCNC(=O)Cc1nc2c(c(=O)[nH]c(=O)n2C)n1C 3.54%
CC(NC(=O)Nc1ccc(F)cc1F)c1ccc2c(c1)OCO2 (centres undefined) 16.7%
CCCn1c(SCC(=O)NCc2ccc(C)cc2)n[nH]c1=O 7.77%
COc1ccc(NC(=O)CN(C)C(=O)c2cccc(S(=O)(=O)N3CCN(Cc4ccccc4)CC3)c2)cc1 8.39%
COCCn1c(SCC(=O)N2CC(C)OC(C)C2)nc2c([nH]c3ccccc32)c1=O (centres undefined) -1.92%
COc1ccc(OC)c(/C=N/NC(=O)CCc2c(C)n[nH]c2C)c1 5.18%
CN1CCN(CCC(=O)N/N=C/c2cc3c(cc2[N+](=O)[O-])OCO3)CC1 4.45%
COc1ccc(OC)c(/C=N/NC(=O)C(=O)N/N=C/c2cc(OC)ccc2OC)c1 -5.1%
O=C(CCc1ccc(O)c(O)c1)N/N=C/c1ccc2c(c1)OCO2 32.3%
CCN(CC)S(=O)(=O)c1cccc(NC(=O)COC(=O)CCc2nc3ccccc3s2)c1 11.8%
Cc1snc(S(=O)(=O)/C(C#N)=N/Nc2ccc(C(F)(F)F)cc2)c1C#N 6.46%
Cc1ccc(C)c(C(=O)CSc2nnc(C)s2)c1 -0.65%
CC1CCCCN1C(=O)CSc1nc(N)nc(N)n1 (centres undefined) 3.86%
COc1ccc(NC(=O)c2ccccc2NC(=O)COc2ccccc2)cc1 12.1%
COC(=O)c1ccc(OC)c(NS(=O)(=O)c2ccc(-n3cnnn3)cc2)c1 2.42%
O=c1nc(-c2ccccc2)n(-c2ccccc2)[nH]1 -3.35%
Cn1nc(-c2ccccc2)nc1-c1ccccc1 11.2%
COc1cc(C(=O)NCC(=O)N/N=C/c2ccccn2)cc(OC)c1OC 10.4%
CCc1c(C(=O)NNC(=S)Nc2ccc(S(=O)(=O)Nc3ncccn3)cc2)csc1C 15.1%
Cc1n[nH]c(C)c1S(=O)(=O)N1CCC(C(=O)Nc2cccc(F)c2)CC1 4.04%
O=C(NCCc1ccccc1)C1CCN(S(=O)(=O)N2CCCC2)CC1 7.04%
O=C(Nc1ccc(F)cc1)c1ccccc1F 12.9%
COc1ccccc1NC(=O)c1ccc(NC(=O)c2ccco2)cc1 9.63%
Cc1ccc(NC(=O)CCNC(=O)c2ccco2)cc1 1%
O=C(Nc1ccc(NC(=O)c2ccco2)cc1)c1ccco1 3.69%
CCC(=O)Nc1ccc(NC(=O)c2ccco2)cc1 2.13%
COc1cccc(OC)c1C(=O)Nc1ccc(NC(=O)c2ccco2)cc1 2.08%
CC(=O)Nc1ccc(NC(=O)c2ccccc2F)cc1 2.47%
CCN(CC)S(=O)(=O)c1ccc(NC(=O)CCNC(=O)c2ccco2)cc1 7.03%
Cc1cccc(C)c1OCC(=O)NNC(=O)c1ccoc1C 2.67%
CN(C)CCCN(C(=O)c1ccc2ccccc2c1)c1nc2cc3c(cc2s1)OCO3 3.84%
CCOC(=O)n1c(=O)n(C)c2ccc(Br)cc21 4.58%
C(=C\c1ccccc1)/C=N/Nc1nncc(-c2ccccc2)n1 8.88%
Cc1ccc(CN2CCN(C3CCC3)CC2CCO)cc1 (centres undefined) 9.81%
COc1cc(C2Oc3cc(C4Oc5cc(O)cc(O)c5C(=O)C4O)ccc3OC2CO)ccc1O (centres undefined) 22.1%
COc1cc([C@H]2Oc3cc([C@H]4Oc5cc(O)cc(O)c5C(=O)[C@@H]4O)ccc3O[C@@H]2CO)ccc1O 22.1%
CCc1nnc(SCc2ccc(C(=O)OC)o2)n1N 15%
CN1/C(=C\C=N\NC(=O)c2cccnc2)C(C)(C)c2ccccc21 33.6%
CN1/C(=C/C=N/NC(=O)c2ccc([N+](=O)[O-])cc2)C(C)(C)c2ccccc21 4.27%
Cn1c2ccccc2c(=O)c2ccc(F)cc21 0.83%
Cc1ccccc1N1CC(=O)N(c2ccccc2C)CC1=O 0.89%
O=C(CN1C2CCCC1CC(NC(=O)c1ccccc1)C2)Nc1ccccc1 (centres undefined) -14.7%
COc1cccc(C(=O)NC2CC3CCCC(C2)N3CC(=O)Nc2ccccc2)c1 (centres undefined) 34%
COc1cccc(C(=O)NC2CC3CCCC(C2)N3CC(=O)Nc2ccccc2C(F)(F)F)c1 (centres undefined) -1.46%
O=C(CN1C2CCCC1CC(NC(=O)c1ccccc1)C2)NC1CC1 (centres undefined) 6.22%
COc1cc(OC)c(C(=O)NC23CC4CC(CC(C4)C2)C3)cc1OC 3.9%
COC(=O)c1ccc(/C=N/OCC(=O)NCCc2ccc(OC)c(OC)c2)cc1 2.45%
Cn1c(-c2ccccc2)c[n+]2c1-c1ccccc1C2 6.66%
Cc1cccc(N2CCN(C3=NC(=O)C(=C4CCCCC4)S3)CC2)c1 7.31%
CCOc1ccc(NS(=O)(=O)c2ccc(N)cc2)cc1 2.32%
O=C(O)c1cccc2c1C(=O)c1ccccc1C2=O 2.63%
Nc1c(C(=O)O)ccc2c1C(=O)c1ccccc1C2=O 6.68%
CC(C)Oc1ccc(S(=O)(=O)N2CCOCC2)cc1NC(=O)C1CCC1 4.96%
COc1c(/C=N/Nc2ccc([N+](=O)[O-])cc2[N+](=O)[O-])c(C)nn1-c1ccccc1 -4.36%
Cc1nn(-c2ccccc2)c(N)c1Sc1ccc([N+](=O)[O-])cc1 -2.9%
C=CCn1cc(CN2CCC(C(=O)Nc3cccc(-c4cccc(F)c4)c3)CC2)c(C)n1 9.97%
CCN1C(=O)CC(N2CCN(c3ccc(OC)cc3)CC2)C1=O (centres undefined) 27.7%
CCN1C(=O)CC(N2CCC(Nc3ccc(F)cc3)CC2)C1=O (centres undefined) 0.22%
O=C(OCc1cn(Cc2ccccc2)nn1)c1ccccc1 7.89%
COc1ccc2nc(NC(=O)/C=C/c3ccc4c(c3)OCO4)sc2c1 5.17%
O=C(Oc1ccc(N(C(=O)c2ccncc2)S(=O)(=O)c2ccc(F)cc2)cc1)c1ccncc1 32%
Cc1ccc(S(=O)(=O)N(C(=O)c2ccncc2)c2ccc(OC(=O)c3ccncc3)cc2)c(C)c1 23.4%
C=CCN(c1ccccc1Cl)S(=O)(=O)c1cccc(C(=O)NCCc2ccc(OC)cc2)c1 5.14%
COc1ccccc1CNCC(O)Cn1c2ccccc2c2ccccc21 (centres undefined) 16%
CCc1ccc(NC(=O)c2cccnc2)cc1 21.3%
CCn1cc(C(=O)Nc2ccc(F)c(F)c2)cn1 16%
CCn1cc(C(=O)Nc2ccc(C)c([N+](=O)[O-])c2)cn1 2.51%
CCN(CC)c1ccc(NC(=O)c2c(OC)cccc2OC)c(C)c1 24.5%
O=C(Nc1ccc(NC(=O)c2cccnc2)cc1)c1ccccc1 9.81%
CCN(CC)c1ccc(NC(=O)c2cc(OC)cc(OC)c2)c(C)c1 19.6%
CCN(CC)c1ccc(NC(=O)c2ccc3c(c2)OCO3)c(C)c1 22.6%
CCN(CC)c1ccc(NC(=O)c2ccco2)c(C)c1 38%
O=C(CSc1nnc(Cc2ccccc2)n1Cc1ccco1)NC12CC3CC(CC(C3)C1)C2 3.4%
CN(C)C(=O)C1CCC(=O)N1Cc1cccs1 (centres undefined) 3.97%
COc1ccc(N=Cc2c(O)n(-c3ccc(OC)cc3)c(=O)c3ccccc23)cc1 17.6%
CCOc1ccccc1N1CC(C(=O)NCCOc2ccccc2OC)CC1=O (centres undefined) 3.13%
Cc1ccc(-c2nc(CS(=O)(=O)CC(=O)N3CCN(C)CC3)c(C)o2)cc1 6.58%
Cc1nc2scc(C)n2c(=O)c1S(=O)(=O)N1CCN(c2ccc([N+](=O)[O-])cc2)CC1 13.7%
CCc1ccc(N2CC(C(=O)NC3CC3)CC2=O)cc1 (centres undefined) 12.7%
Cc1cc(F)ccc1NC(=O)c1cccnc1 3.85%
Cc1ccccc1NC(=O)c1cccnc1 -1.13%
CCCOc1ccc(C(=O)N/N=C/c2ccc(-c3ccc(S(=O)(=O)Nc4ncccn4)cc3)o2)cc1 35.9%
CCOc1ccc(C(=O)N/N=C/c2ccc(-c3ccc(S(=O)(=O)Nc4ncccn4)cc3)o2)cc1 26.6%
